# Assay results taken from PubChem BioAssay AID1345082 (National Center for Advancing Translational Sciences (NCATS), 2018).
# About 4,000 (4.3%) of roughly 94,000 compounds were called active. Not shown: some 29% with an inconclusive outcome. The entries come from a sample that favours actives as a whole. Values without a mark were called inactive. Calls follow the shape of the dose curve; as a rule, active = well fitted inhibition curve with a large enough effect; inconclusive = small, poorly fitted or top-dose-only effect; inactive = no such curve, though single readings can be large or run the other way.
# Assay: Cytotoxic Profiling in NIH 3T3 Cell Line of Diverse Libraries Using Quantitative High-Throughput Screening; also: nearly all actives have a fitted effect of over 55% in size
# Conditions: NIH 3T3 viability, CellTiter-Glo ATP luminescence, 48-72 h; series mostly up to 96.7 µM; activity change, negative = cytotoxicity: at the top concentration
# Method in brief: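 Luminescent ATP readout (CellTiter-Glo, 10 min RT) after 48 or 72 hr compound exposure of NIH 3T3 cells seeded at 400 cells/well in 1536-well format; quantitative HTS.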
# % is scaled to controls: 0 for no effect and ±100 for the full control effect; potency is read from the fitted curve at half-maximal effect.
Compound,Potency,"activity change, negative = cytotoxicity",outcome
CCC(C)NC(=O)Cc1csc2nc(C)c(-c3cc(C)n(-c4ccc(C(C)C)cc4)n3)c(=O)n12 (centres undefined),–,-34.3%,–
COc1ccc(CC(=O)Nc2cc(-c3cccnc3)nn2-c2ccccc2)cc1,–,-35.3%,–
COc1nccnc1NC1CCN(C(=O)CCc2ccccc2)CC1,–,-22.2%,–
CCN1CCN(C(=O)C2CCCCN2Cc2ccc(-c3cc(F)ccc3OC)cc2)CC1 (centres undefined),35.5 µM (active),–,–
CCOc1ccccc1CN1CCN(C2CCN(C(C)C)CC2)C(CCO)C1 (centres undefined),–,-19.7%,–
COc1ccc(-c2noc(-c3nnn4c3COC(c3ccc(Cl)cc3)C4)n2)c(OC)c1 (centres undefined),–,–,inactive
CN1CCC(NC[C@H]2O[C@@H]3C[C@@H](CC(=O)NCc4cnn(C)c4)O[C@@H]3[C@@H]2O)CC1,–,1.18% [at 174 µM],–
O=C1NC2(Cc3ccccc31)CN([S+](=O)([O-])c1cccc(C(F)(F)F)c1)C2,–,-11.6%,–
CC(C)c1nc(CCn2cc(-c3cncnc3)nn2)cs1,–,-10.5%,–
CN(CC1CCOCC1)C(=O)Cc1ccsc1,–,–,inactive
CCn1ccc(C(=O)NCC2CCCCC(=O)N2)n1 (centres undefined),–,-4.36%,–
O=C(C1CCC1)N1CCC(C(=O)N2CCCC2c2ccco2)CC1 (centres undefined),–,1.21%,–
CN(C)C(=O)c1cccnc1OC1CCN(C(=O)c2ccc(Br)o2)C1 (centres undefined),–,-2.28%,–
Cc1cc(N2CCC(NC(=O)c3cccc(N(C)C)c3)C2=O)ccc1F (centres undefined),–,-13.1%,–
COCCN1CCOC2(CCN(Cc3ccc(F)cc3F)CC2)C1=O,–,-26.7% [at 138 µM],–
O=C(COc1ccc(NC(=O)C2CC2)cn1)NCc1ccc(F)cc1F,–,-0.432%,–
CCc1cc(N2CCN(CC3(O)CCCNC3)CC2)ncn1 (centres undefined),–,1.73%,–
COc1ccc(-c2cc(C[C@H]3CNCC[C@H]3CC(=O)NCCN(C)C)no2)cc1,–,-24.5% [at 174 µM],–
Cc1cnc(-c2cccnc2)n1C1CCN(S(=O)(=O)c2cccc(F)c2)CC1,–,-7.18%,–
Cc1ccc(CNC(=O)[C@@H]2COCC(=O)N2Cc2ccc(F)cc2)cc1,–,-23.1%,–
Cc1nc(C(=O)N2CC[C@H](NS(=O)(=O)c3cccs3)C[C@H]2C(=O)N[C@H](Cc2c[nH]c3ccccc23)C(N)=O)cs1,–,–,inactive
COc1cccc(-c2cccc(C(=O)N3CCCC3C(=O)NCC3CC3)c2)c1 (centres undefined),–,-10.9%,–
O=C(Cc1cccc(Cl)c1)N1CCC(c2nn(-c3ccc(Cl)cc3)c(=O)[nH]2)CC1,44.7 µM (active),–,–
CCOCCOC1CCN(C(=O)NCc2ccc(F)cc2)CC1,–,-4.23%,–
CC[C@H]1CN(C(=O)Nc2ccccc2)CC[C@H]1CC(=O)Nc1ccccc1,–,-17.9% [at 174 µM],–

Compound,Potency,"activity change, negative = cytotoxicity",outcome
CC(=O)N1CCC(N[C@H]2C[C@@H](Cc3cc(CN(C)c4ccccc4)on3)C2(C)C)CC1,89.1 µM (active),–,–
Cc1noc(C)c1[S+](=O)([O-])N1CCCC2(CC(Cc3ccccc3)=NO2)C1 (centres undefined),–,-15.9%,–
O=C(CC1COCCN1)N1CCC(OCc2cccnc2)CC1 (centres undefined),–,-4.09%,–
COc1cc(F)ccc1-c1ccnc2nc(C(C)C)nn12,–,-24.5%,–
CNC(=O)N1CCC(C2CCN(C(=O)CSC)C2)CC1 (centres undefined),–,-4.44%,–
O=C([C@@H]1C[C@H](Oc2ccccc2)CN1S(=O)(=O)c1cccnc1)N1CCCC1,–,-4.44%,–
O=c1cc(N2CCOCC2)oc2c(NCc3ccncc3)nccc12,44.7 µM (active),–,–
CCn1cnnc1CC1CCN(C(=O)C2CCN(Cc3nc(-c4cccc(C)c4)oc3C)CC2)CC1,–,-19%,–
Cc1ccc(-c2cccc(CN3CCCC(NC(=O)c4ccc(C(F)(F)F)cc4)C3)c2)cc1Cl (centres undefined),–,-4.84%,–
COc1cccc(NC(=O)Cn2c(=O)n(-c3ccc(F)cc3)c(=O)c3c2cc(C)n3C)c1,–,-15.1%,–
CC1(c2ccccc2)N(Cc2ccccc2F)C(=O)OC12CCN(Cc1c[nH]c3ccccc13)CC2 (centres undefined),17.8 µM (active),–,–
Cn1c(=O)n([C@H]2CCCN(C(=O)C3CC=CC3)C2)c2ncccc21,–,-9.11%,–
COc1cccc(CCC(=O)N2CCCC2c2nc(C3CCOCC3)no2)c1 (centres undefined),–,-6.83%,–
Cc1ccccc1S(=O)(=O)N1CCC2(CC1)CC(OCC1CC1)CCO2 (centres undefined),–,-19.2%,–
O=C(Cn1c2c(c(=O)n1Cc1ccccc1)CCN(Cc1ccccc1)C2)NCc1cccc(Cl)c1,–,-22.1%,–
COCC(=O)Nc1nc2c(s1)C[C@@H]1[C@](C)(CO)[C@H](O)CC[C@@]1(C)[C@@H]2CC(=O)NCCN1CCOCC1,–,-5.42%,–
CN(C(=O)c1ccccc1)C1CCc2ccccc21 (centres undefined),–,-22.7% [at 138 µM],–
O=C(N1CCN(c2cc(-c3ccc(Cl)cc3)[nH]n2)CC1)C1(c2ccccc2)CC1,35.5 µM (active),–,–
CC(=O)N1CCCN(C(=O)C2CCCCN2Cc2ccc(-c3ccsc3)cc2)CC1 (centres undefined),–,-22.7%,–
O=C1Cc2c(-c3ccc(CO)cc3)n[nH]c2CN1CC1CCOCC1,79.4 µM (active),–,–
CCn1nccc1C(=O)N1CCCCCC1c1nc(C2CC2)no1 (centres undefined),–,-20.5%,–
CC(C)(C)OCC1CN(Cc2cccs2)C(=O)c2cccnc2O1 (centres undefined),–,-23.4%,–
COc1ccc(Nc2ccnc(N3CCC(C(=O)N4CCN(C(C)=O)CC4)CC3)n2)cc1,–,-9.35%,–
CC(=O)c1cccc(NC(=O)Cn2c(-c3ccc(Cl)cc3)nc(C)cc2=O)c1,–,-23.6%,–
O=C(C1CCN(Cc2ccccc2-c2cccnc2)CC1)N1CCN(Cc2ccccc2)CC1,–,-38.3%,–

Compound,Potency,"activity change, negative = cytotoxicity",outcome
c1ccc(-c2noc(-c3ccccc3OC3CCNC3)n2)cc1 (centres undefined),12.6 µM (active),–,–
CCCOC(=O)N1CCCC(c2nccn2CCCN(C)C)C1 (centres undefined),–,0.743%,–
C1CCC(COCCc2noc(C3CNC3)n2)C1,7.94 µM (active),–,–
Cc1noc(C)c1[S+](=O)([O-])N1CCC2(CC1)C(=O)NN=C2c1cccnc1,–,-26.3%,–
COCCOc1ccc(-c2noc([C@@H]3CCCN3Cc3cccnc3)n2)cn1,–,-21.8% [at 138 µM],–
O=C(NCC(F)F)[C@@H]1CCCN1c1nccc(Nc2ccccc2Cl)n1,–,-20.9%,–
Cc1ccc(-c2cccc(CN3CCCC3C(=O)NCc3ccc(C(F)(F)F)cc3)c2)cc1Cl (centres undefined),31.6 µM (active),–,–
Cc1ccc(CN2CCOC[C@H]2c2ncc(-c3cccc(F)c3)[nH]2)cc1,79.4 µM (active),–,–
COc1ccccc1Nc1ccnc(N2CCC(N[S+](=O)([O-])c3cccs3)CC2)n1,31.6 µM (active),–,–
COc1ccccc1-c1onc(C)c1C(=O)NCCC(c1ccccc1)c1ccccc1,31.6 µM (active),–,–
COc1ccc(N2CCC(NS(=O)(=O)C3CC3)C2=O)cc1 (centres undefined),–,-15.8%,–
O=C(c1ccc2cc[nH]c2c1)N1CCN(Cc2cnc[nH]2)CC(O)C1 (centres undefined),–,-0.94%,–
Cc1oc(-c2cc(F)ccc2F)nc1CN1CCN(c2ccccc2)CC1C (centres undefined),–,-9.27%,–
O=C(c1cccnc1)N1CCC2(CCCN(C3CCOCC3)C2=O)C1 (centres undefined),–,4.79%,–
O=C(c1ccccc1F)N1CCC(c2nc(C3CCOCC3)no2)CC1,–,-23.9%,–
Cc1cccc(-c2cc(C3CCN(S(=O)(=O)c4ccc(C#N)cc4)CC3)[nH]n2)c1,14.1 µM (active),–,–
COCCNC(=O)C(C)[C@@H]1CC[C@@]2(C)CC[C@H](NC(=O)c3ccccc3)[C@@H](C)[C@@H]2[C@H]1O (some centres undefined),–,-1.63% [at 138 µM],–
COc1ccc(CNC(=O)CC[C@H]2CNC(=O)[C@@H]3[C@@H](CCN3C3CCOCC3)N2C)cc1,–,1.52%,–
COc1ccccc1C(=O)NCc1ccnc2[nH]ccc12,–,-20.2% [at 138 µM],–
CC(C)c1noc(-c2ccn3c(CNC(=O)c4ccc5ccccc5n4)nnc3c2)n1,–,0.0071%,–
COc1ccccc1N1CCCc2ncc(C(=O)N3CCCC[C@@H]3c3ccccc3)cc21,70.8 µM (active),–,–
CCc1noc(-c2ccn3c(CNC(=O)c4ccco4)nnc3c2)n1,–,-2.86%,–
CC(C)CN1C(=O)c2cccn2CC1C(=O)NCC1CCN(Cc2cccc(F)c2)CC1 (centres undefined),–,–,inactive
O=C1NC2(CCCN([S+](=O)([O-])c3ccccc3)C2)COc2ccccc21 (centres undefined),22.4 µM (active),–,–
OC1(CN2CCC(CCn3cccn3)CC2)CNCCOC1 (centres undefined),–,-1.98%,–

Compound,Potency,"activity change, negative = cytotoxicity",outcome
COc1ccccc1-c1cnc(NC(=O)c2ccc(Cl)cc2)c2c1CCO2,79.4 µM (active),–,–
O=C(NC1CC1)c1cc2n(n1)CCN(C(=O)c1ccc3n[nH]nc3c1)C2,–,-13.9%,–
COc1ccccc1Nc1ccnc(N2CCC(NC(=O)NC(C)C)CC2)n1,–,-11.6%,–
COc1cccc(F)c1C(=O)N1C[C@H](N)C[C@H]1C(=O)NC(C)C,–,-22.2%,–
CC#CCn1cc2c3c(cccc31)[C@H](CC(C)C)N[C@H](C(=O)NCc1ccccc1OC)C2,31.6 µM (active),–,–
CN(C)C[C@@H]1CN(C)C[C@H]1NC(=O)c1cnn(C)c1,–,-4.02%,–
COCc1nc(CCNC(=O)Cc2c(C)noc2C)no1,–,-2.43%,–
CCCN1CCN(C(=O)C2CCCN(c3cnn(Cc4ccccc4)c(=O)c3)C2)CC1 (centres undefined),–,-15%,–
CC(NC(=O)c1ccc(CN2C(=O)NC3(CCOCC3)C2=O)cc1)c1ccccc1 (centres undefined),–,-3.56%,–
Cc1cccc(C(=O)N2CCCN(c3nnc4ccccn34)CC2)c1,–,-8.72%,–
CN1CCC(N2CCC[C@H]2c2nc(-c3ccc(OC4CCCCC4)nc3)no2)CC1,28.2 µM (active),–,–
Cc1ccc(NC(=O)[C@@H]2CNC[C@H](C(=O)NCc3ccccn3)C2)cn1,–,-2.8%,–
CCc1nc2nccc(-c3ccco3)n2n1,–,–,inactive
Cc1ccc2nc3n(c2c1)[C@@H](CNC(=O)c1ccc(C#N)cc1)COC3,89.1 µM (active),–,–
O=C(NC1CCCCC1)N1CCCCCC1c1nc(-c2cccnc2)no1 (centres undefined),–,-26.4%,–
Cc1ccc(C)c(NC(=O)C2CC(=O)N(c3n[nH]c4cc(Br)ccc34)C2)c1 (centres undefined),–,-8.49%,–
Cc1cccc(Cn2c(-c3ccc(F)cc3)nc(C)c(CCO)c2=O)c1,–,-20.2%,–
CC1=C[C@@H](CNC(=O)CC2(CC(=O)O)CCCC2)[C@H](C(C)C)C[C@H]1Cc1nc2c(C)cccc2[nH]1,–,-4.68%,–
COc1ccc(C(=O)N2CCC(CCn3c(C)cnc3C3CC3)CC2)cc1,–,-23.3%,–
CN1CCCCCCN(C(=O)C2CCC2)[C@H]2CCC[C@H]2C1=O,–,-7.21%,–
O=C(CCc1conc1-c1ccccc1F)NCc1cccc(Cl)c1,–,-26.3%,–
O=C(CN1C(=O)C(c2ccccc2)=NC12CCCC2)Nc1ccc2c(c1)OCCO2,–,-12.9%,–
CC1=C[C@@H](CNC(C)C)[C@H](C(C)C)C[C@H]1Cc1nnc(-c2ccc(N(C)C)cc2)o1,31.6 µM (active),–,–
Cn1cnnc1CC1CCCN(C(=O)c2ccsc2)C1 (centres undefined),–,-9.22%,–
